Assay results published in PubChem BioAssay.
The source made the active and inactive calls. Unless noted, the rule behind the calls is not given here.

Columns and labels:
[1] = anti-His antibody binders, primary screen, artefact control for SMM control protein annotation, biochemical, small-molecule microarray, 635 nm fluorescence (AID 1128); settings: anti-His Alexa647 antibody binding, higher = more signal;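 note: score merges feature fluorescence with signal-to-noise for each printed compound spot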
[2] = system: Human papillomavirus type 1a E7 protein (residues 1-88); assay: HPV1a E7 small-molecule binders, primary screen, biochemical, small-molecule microarray, residues 1-88, 635 nm (AID 1129); settings: small-molecule microarray binding, fluorescence 635 nm; higher = more signal
[3] = molecular target: Focal adhesion kinase 1 (Homo sapiens) (UniProt Q05397); assay: small-molecule microarray binders of FAK, primary screen, biochemical, 635/667 nm fluorescence, BSA, DTT (AID 1130); settings: PTK2 binding, 635 nm fluorescence, higher = more signal;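 note: composite of spot emission at 667 nm and signal to noise over triplicate slides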
Chain of Focal adhesion kinase 1 (Homo sapiens) (Q05397 whole entry, looked up): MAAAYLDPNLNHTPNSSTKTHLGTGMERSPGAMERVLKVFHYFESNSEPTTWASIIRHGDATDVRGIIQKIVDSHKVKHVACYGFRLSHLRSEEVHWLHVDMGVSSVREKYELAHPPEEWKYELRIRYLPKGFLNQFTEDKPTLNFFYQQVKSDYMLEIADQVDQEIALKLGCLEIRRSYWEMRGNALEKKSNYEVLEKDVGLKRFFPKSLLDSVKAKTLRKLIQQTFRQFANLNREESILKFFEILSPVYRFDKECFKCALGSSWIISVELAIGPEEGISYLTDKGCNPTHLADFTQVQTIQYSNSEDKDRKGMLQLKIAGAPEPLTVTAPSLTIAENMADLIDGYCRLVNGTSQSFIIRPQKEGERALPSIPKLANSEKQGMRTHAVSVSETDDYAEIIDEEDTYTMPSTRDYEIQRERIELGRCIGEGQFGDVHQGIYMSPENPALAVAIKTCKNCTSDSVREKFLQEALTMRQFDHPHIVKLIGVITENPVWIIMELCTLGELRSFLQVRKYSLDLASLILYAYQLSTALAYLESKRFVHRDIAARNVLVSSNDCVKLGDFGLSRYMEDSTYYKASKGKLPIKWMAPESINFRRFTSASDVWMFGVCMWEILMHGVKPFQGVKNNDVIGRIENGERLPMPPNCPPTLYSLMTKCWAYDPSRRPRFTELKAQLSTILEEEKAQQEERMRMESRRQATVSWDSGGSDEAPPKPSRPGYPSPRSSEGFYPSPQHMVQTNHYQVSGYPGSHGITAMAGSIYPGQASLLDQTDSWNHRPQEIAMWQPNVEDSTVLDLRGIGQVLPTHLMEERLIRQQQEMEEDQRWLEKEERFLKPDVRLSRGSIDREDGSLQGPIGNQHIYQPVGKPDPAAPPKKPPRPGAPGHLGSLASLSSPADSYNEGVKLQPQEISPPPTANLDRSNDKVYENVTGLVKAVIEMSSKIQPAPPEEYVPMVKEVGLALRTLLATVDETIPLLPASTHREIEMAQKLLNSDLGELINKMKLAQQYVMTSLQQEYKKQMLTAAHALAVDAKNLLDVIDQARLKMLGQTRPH

[4] = system: Fibrinogen (Alexa647-labelled); assay: fibrinogen binders on compound microarrays, profiling panel, artefact control for SMM control-protein annotation, biochemical, small-molecule microarray, 635/667 nm fluorescence (AID 1131); settings: fibrinogen-A647 binding fluorescence, higher = more signal;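 note: z-score merges 667 nm fluorescence with per-spot signal-to-noise over triplicate slides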
[5] = molecular target: Follistatin (Homo sapiens) (UniProt P19883); assay: follistatin binders on small-molecule microarrays, primary screen, biochemical, small-molecule microarray, 635/667 nm fluorescence (AID 1132); settings: FST binding, 635 nm fluorescence, higher = more signal
Chain of Follistatin (Homo sapiens) (P19883 whole entry, looked up): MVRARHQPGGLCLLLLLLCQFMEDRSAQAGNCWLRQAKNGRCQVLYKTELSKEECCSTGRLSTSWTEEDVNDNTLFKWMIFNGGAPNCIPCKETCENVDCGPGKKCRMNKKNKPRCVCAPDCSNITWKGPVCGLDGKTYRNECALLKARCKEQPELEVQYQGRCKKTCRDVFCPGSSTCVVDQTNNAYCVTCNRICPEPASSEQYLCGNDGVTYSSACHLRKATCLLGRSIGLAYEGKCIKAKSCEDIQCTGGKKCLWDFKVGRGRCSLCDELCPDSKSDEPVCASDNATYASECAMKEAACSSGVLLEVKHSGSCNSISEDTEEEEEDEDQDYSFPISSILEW

[6] = molecular target: Fibroblast growth factor 2 (Homo sapiens) (UniProt P09038); assay: FGF2 binders on small-molecule microarrays, primary screen, biochemical, small-molecule microarray, 635/667 nm fluorescence (AID 1133); settings: small-molecule microarray binding, FGF2, fluorescence 635/667; higher = more signal
Chain of Fibroblast growth factor 2 (Homo sapiens) (P09038 whole entry, looked up): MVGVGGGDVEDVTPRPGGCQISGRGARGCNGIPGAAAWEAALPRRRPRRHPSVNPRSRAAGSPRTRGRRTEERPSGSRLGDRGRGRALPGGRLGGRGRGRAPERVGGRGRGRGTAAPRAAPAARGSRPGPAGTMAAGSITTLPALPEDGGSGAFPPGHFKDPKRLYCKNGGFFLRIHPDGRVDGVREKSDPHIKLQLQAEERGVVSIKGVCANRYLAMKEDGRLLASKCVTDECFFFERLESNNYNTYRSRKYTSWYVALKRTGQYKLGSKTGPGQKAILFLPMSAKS

[7] = mitochondrial membrane potential change in A549 cells, profiling panel, cell-based, JC-1 fluorescence, basal, 24 h, 100 nL (AID 1138); settings: higher = more signal;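 note: A549 lung adenocarcinoma cells under basal conditions with no added stimulus; test concentration not given here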
[8] = system: Lefty1; assay: Lefty1 binders on small-molecule microarrays, primary screen, biochemical, small-molecule microarray, 635/667 nm fluorescence (AID 1139); settings: small-molecule microarray binding, fluorescence 635/667; higher = more signal
[9] = system: wheat germ agglutinin (Triticum aestivum), Alexa647-labelled; assay: wheat germ agglutinin binders on compound microarrays, profiling panel, artefact control for SMM control-protein annotation, biochemical, small-molecule microarray, 635/667 nm fluorescence (AID 1140); settings: WGA-A647 binding, 635 nm fluorescence, higher = more signal;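 note: score merges 667 nm feature emission with signal to noise over triplicate slides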
[10] = molecular target: Luciferin 4-monooxygenase (Photinus pyralis) (UniProt P08659); assay: firefly luciferase enzyme inhibitors, primary screen, biochemical, luminescence, purified enzyme, 2006 set (AID 1141); settings: SteadyGlo luminescence, 30 min, higher = more signal, called active from +8 up or from −8 down;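 note: cell-free assay with purified firefly luciferase at 100 ng per well in PBS; test concentration not given here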
Chain of Luciferin 4-monooxygenase (Photinus pyralis) (P08659 whole entry, looked up): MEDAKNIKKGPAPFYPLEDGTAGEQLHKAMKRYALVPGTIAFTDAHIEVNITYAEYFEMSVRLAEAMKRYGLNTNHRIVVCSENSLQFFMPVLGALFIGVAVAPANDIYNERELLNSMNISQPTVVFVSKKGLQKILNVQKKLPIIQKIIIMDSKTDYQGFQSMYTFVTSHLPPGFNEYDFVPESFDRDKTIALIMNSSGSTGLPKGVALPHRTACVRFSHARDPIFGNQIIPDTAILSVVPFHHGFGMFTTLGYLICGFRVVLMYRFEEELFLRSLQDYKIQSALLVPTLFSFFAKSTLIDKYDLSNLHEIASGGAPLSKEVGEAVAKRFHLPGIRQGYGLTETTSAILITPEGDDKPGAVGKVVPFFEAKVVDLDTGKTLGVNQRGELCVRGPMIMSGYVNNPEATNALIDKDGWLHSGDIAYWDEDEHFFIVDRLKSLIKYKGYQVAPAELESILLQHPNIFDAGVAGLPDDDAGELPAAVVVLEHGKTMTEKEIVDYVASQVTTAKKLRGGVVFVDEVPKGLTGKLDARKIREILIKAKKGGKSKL

[11] = system: Wnt5a (protein binding on small-molecule microarray); assay: Wnt5a binders on small-molecule microarray, primary screen, biophysical, 635/667 nm fluorescence (AID 1142); settings: 635 nm fluorescence, higher = more signal;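 note: fluorescence read at 667 nm with signal to noise per printed feature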
[12] = cell viability in Huh7 cells, primary screen, cytotoxicity control for HCV replication inhibitor project, CellTiter-Glo luminescence, basal, 48 h (AID 1143); settings: Huh7 HCV replicon, higher = more signal, called active from +8 up or from −8 down;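 note: Huh7 hepatoma cells carrying a hepatitis C replication reporter with no stimulus; test concentration not given here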
[13] = P. aeruginosa biofilm formation inhibitors, primary screen, PAO1 strain, BacTiter-Glo luminescence, LB-PBS (AID 1144); settings: 12 h, higher = more signal
[14] = CREB reporter modulators without forskolin, primary screen, cell-based, PC12, CRE-LacZ reporter, unstimulated (AID 1145); settings: no forskolin, luminescence, 4.5 h, higher = more signal, called active from +8 up or from −8 down
[15] = CREB reporter modulators under forskolin, primary screen, cell-based, PC12, CRE-LacZ reporter, forskolin-stimulated (AID 1146); settings: luminescence, 4.5 h, higher = more signal, called active from +8 up or from −8 down;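 note: PC12 cells with 6xCRE LacZ reporter stimulated by forskolin 10 µM; beta-galactosidase reporter signal reflecting CREB driven transcription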
[16] = molecular target: Streptavidin (Streptomyces avidinii) (UniProt P22629); assay: streptavidin binders on small-molecule microarray, primary screen, artefact control for SMM compound annotation, biophysical, 635/667 nm fluorescence (AID 1147); settings: streptavidin binding, higher = more signal;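 note: signal reflects streptavidin binding to arrayed compounds as a control protein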
Chain of Streptavidin (Streptomyces avidinii) (P22629 whole entry, looked up): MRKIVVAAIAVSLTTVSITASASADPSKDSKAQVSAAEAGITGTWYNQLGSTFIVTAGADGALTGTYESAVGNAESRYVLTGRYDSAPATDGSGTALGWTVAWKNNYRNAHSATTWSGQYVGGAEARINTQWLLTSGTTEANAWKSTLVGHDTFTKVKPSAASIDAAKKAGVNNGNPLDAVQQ

[17] = small-molecule binders of probe aInhba, primary screen, biochemical, small-molecule microarray, 635/667 nm fluorescence (AID 1148); settings: higher = more signal;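 note: score merges 667nm spot fluorescence with signal-to-noise for antibody binding to printed compounds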
[18] = molecular target: Torsin-1A (Homo sapiens) (UniProt O14656); assay: torsin A binders from cell lysate, primary screen, small-molecule microarray, wild-type, 635/667 nm (AID 1149); settings: COS7 hTOR1A-WT lysate, 635 nm fluorescence, higher = more signal
Chain of Torsin-1A (Homo sapiens) (O14656 whole entry, looked up): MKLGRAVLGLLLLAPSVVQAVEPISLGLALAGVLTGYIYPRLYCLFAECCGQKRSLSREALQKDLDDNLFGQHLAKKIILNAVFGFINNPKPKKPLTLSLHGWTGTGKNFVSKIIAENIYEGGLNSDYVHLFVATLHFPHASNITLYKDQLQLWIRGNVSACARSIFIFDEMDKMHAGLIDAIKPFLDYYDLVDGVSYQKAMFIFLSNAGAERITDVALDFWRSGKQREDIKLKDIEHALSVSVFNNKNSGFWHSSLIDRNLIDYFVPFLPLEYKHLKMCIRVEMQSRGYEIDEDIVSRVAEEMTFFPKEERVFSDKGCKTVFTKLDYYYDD

[19] = molecular target: Torsin-1A (Homo sapiens) (UniProt O14656); assay: small-molecule binders of mutant TOR1A in lysate, primary screen, cell lysate, small-molecule microarray, COS7 lysate, 635/667 nm fluorescence (AID 1150); settings: COS7 hTOR1A mutant lysate, 635 nm fluorescence, higher = more signal;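 note: score pools 667 nm emission and signal to noise measuring lysate protein binding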
[20] = system: Sonic hedgehog protein (Shh); assay: small-molecule binders of Shh protein, primary screen, biochemical, small-molecule microarray, 635/667 nm fluorescence (AID 1151); settings: small-molecule microarray binding, 635 nm fluorescence; higher = more signal;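 note: Shh protein binding to compounds spotted on small-molecule microarray slides; score combines spot fluorescence intensity with signal-to-noise across triplicate slides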

For `CCCCCN1CC=CC23O[C@@H]4/C=C\CCCOC(=O)C4[C@H]2C(=O)N(CCCO)[C@@H]3C1=O` (stereo not given in full), the composite z-score [1] was 2.06, the composite z-score [2] was 1.3 and the composite z-score [3] was 1.23. It also gave a composite z-score [4] of -0.965, a composite z-score [5] of -0.162 and a composite z-score [6] of -0.281. For the same compound, the z-score [7] was -0.564, the composite z-score [8] was 0.157 and the composite z-score [9] was 0.197. The z-score [10] was -2.41 (inactive), the composite z-score [11] was 0.132 and the z-score [12] was 0.37 (inactive). The z-score [13] was -1.17 (inactive), the z-score [14] was -0.619 (inactive) and the z-score [15] was -0.812 (inactive). For the same compound, the composite z-score [16] was -0.413, the composite z-score [17] was -0.233 and the composite z-score [18] was 2.02. The composite z-score [19] was 2.27 and the composite z-score [20] was -0.163.

`COC(=O)[C@@]1(Cc2ccccc2)[C@H]2c3cc(C(=O)N(C)C)n(CCSCCO)c3C[C@H]2CN1C(=O)c1ccccc1` gave a composite z-score [1] of 1.25, a composite z-score [2] of 1.2 and a composite z-score [3] of 0.342. For the same compound, the composite z-score [4] was 0.632, the composite z-score [5] was -0.347 and the composite z-score [6] was -0.299. For the same compound, the z-score [7] was 0.599, the composite z-score [8] was -0.84 and the composite z-score [9] was 0.879. For the same compound, the z-score [10] was 1.14 (inactive), the composite z-score [11] was 0.197 and the z-score [12] was -0.432 (inactive). For the same compound, the z-score [13] was 0.33 (inactive), the z-score [14] was 0.397 (inactive) and the z-score [15] was 0.695 (inactive). For the same compound, the composite z-score [16] was 0.357, the composite z-score [17] was -0.0589 and the composite z-score [18] was -0.0487. It also gave a composite z-score [19] of 0.796 and a composite z-score [20] of -0.931.

For `O=C1O[C@H](c2ccccc2)[C@H](c2ccccc2)N2[C@H]1[C@@H](C(=O)O)[C@]1(C(=O)Nc3ccc(C#CCCO)cc31)[C@H]2c1ccc(O)cc1`, the composite z-score [1] was 0.0887, the composite z-score [2] was 0.0227 and the composite z-score [3] was 0.724. The composite z-score [4] was -0.862, the composite z-score [5] was 0.771 and the composite z-score [6] was -0.317. It also gave a z-score [7] of 1.07, a composite z-score [8] of -0.279 and a composite z-score [9] of 0.349. For the same compound, the z-score [10] was -1.72 (inactive), the composite z-score [11] was -0.0604 and the z-score [12] was -1.04 (inactive). For the same compound, the z-score [13] was 0.301 (inactive), the z-score [14] was -1.28 (inactive) and the z-score [15] was -1.37 (inactive). For the same compound, the composite z-score [16] was -0.668, the composite z-score [17] was 0.161 and the composite z-score [18] was 0.309. The composite z-score [19] was 0.499 and the composite z-score [20] was 0.0441.

For `CC(C)C[C@@H]1NC(=O)[C@H]2C[C@@H](C(=O)NCCCCCCN)[C@@H](c3ccc(O)cc3)N2C1=O`, the composite z-score [1] was 2.99, the composite z-score [2] was -0.313 and the composite z-score [3] was 0.496. For the same compound, the composite z-score [4] was 0.8, the composite z-score [5] was 1.32 and the composite z-score [6] was 0.823. The z-score [7] was -1.06, the composite z-score [8] was 0.632 and the composite z-score [9] was 0.0592. The z-score [10] was -0.288 (inactive), the composite z-score [11] was 0.0135 and the z-score [12] was -0.875 (inactive). The z-score [13] was 0.469 (inactive), the z-score [14] was 0.553 (inactive) and the z-score [15] was 1.08 (inactive). The composite z-score [16] was 0.569, the composite z-score [17] was 0.243 and the composite z-score [18] was 1.07. For the same compound, the composite z-score [19] was 0.339 and the composite z-score [20] was 0.553.

In the case of `COCCOC(=O)N1C(=O)[C@@]2(c3ccccc31)[C@H](c1ccc(O)cc1)N1[C@H](c3ccccc3)[C@H](c3ccccc3)OC(=O)[C@H]1[C@@H]2C(=O)NC[C@H](O)c1ccccc1`, the composite z-score [1] is reported as 2.08, the composite z-score [2] is reported as 1.2 and the composite z-score [3] is reported as -0.0504. The composite z-score [4] was 0.068, the composite z-score [5] was 0.532 and the composite z-score [6] was -0.104. It also gave a z-score [7] of -0.767, a composite z-score [8] of 0.282 and a composite z-score [9] of 0.0324. For the same compound, the z-score [10] was 0.733 (inactive), the composite z-score [11] was -0.0136 and the z-score [12] was -1.03 (inactive). For the same compound, the z-score [13] was 0.494 (inactive), the z-score [14] was 0.595 (inactive) and the z-score [15] was 1.31 (inactive). For the same compound, the composite z-score [16] was -0.551, the composite z-score [17] was 0.0051 and the composite z-score [18] was 0.849. It also gave a composite z-score [19] of 0.805 and a composite z-score [20] of 0.474.

`CC(C)(C)OC(=O)CC[C@]12N=C(c3ccc(OCCCO)cc3)O[C@H]1c1ccccc1N(CCS(=O)(=O)c1ccccc1)C2=O` gave a composite z-score [1] of 1.99, a composite z-score [2] of 1.24 and a composite z-score [3] of 0.895. For the same compound, the composite z-score [4] was 0.957, the composite z-score [5] was 1.17 and the composite z-score [6] was 0.596. It also gave a z-score [7] of 0.95, a composite z-score [8] of 0.5 and a composite z-score [9] of 1.08. For the same compound, the z-score [10] was -8.32 (active), the composite z-score [11] was 0.628 and the z-score [12] was -2.91 (inactive). The z-score [13] was -0.556 (inactive), the z-score [14] was 3.64 (inactive) and the z-score [15] was -1.42 (inactive). It also gave a composite z-score [16] of 0.579, a composite z-score [17] of 0.0785 and a composite z-score [18] of 0.698. For the same compound, the composite z-score [19] was 0.811 and the composite z-score [20] was 1.2.
